What all share (experiment): NCI-60 one-dose screen, 48 h (100 = growth as untreated, 0 = no growth, -100 = all killed)
Holding throughout (conditions): 10 µM unless noted

For experiment [1], the system named is DU-145 prostate.
In experiment [2] the test system is K-562 leukemia.
Experiment [3] has as its system MALME-3M melanoma.
The subject of experiment [4] is MDA-MB-231 breast.
In experiment [5] the test system is RXF 393 renal.
The test system of experiment [6] is SF-268 CNS.
For experiment [7], the system named is SF-295 CNS.
The subject of experiment [8] is SF-539 CNS.
For experiment [9], the system named is UACC-257 melanoma.
Experiment [10] concerns M14 melanoma.
Experiment [11] relates to HCT-15 colon.
Experiment [12] deals with HT29 colon.
The subject of experiment [13] is SNB-75 CNS.
Experiment [14] has as its system SNB-19 CNS.
The test system of experiment [15] is U251 CNS.
The test system of experiment [16] is PC-3 prostate.
For experiment [17], the system named is SK-MEL-5 melanoma.
Experiment [18] concerns UACC-62 melanoma.
Experiment [19] relates to LOX IMVI melanoma.
Experiment [20] deals with SK-MEL-28 melanoma.

Molecules are shown by their SMILES. The panel holds about 83,000 compounds, 20% with a hit somewhere; the sample as a whole holds those more often.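 Results are percent growth after 48 hours of single-concentration exposure. 100 means growth as in untreated cells, lower positive values show inhibition; negative values down to -100 show cell death.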 Values without a mark were called inactive. The source made the active and inactive calls. Rule for the calls: active = growth percent below 10; inactive = the rest.

Consider `CC(C)(C)c1ccc(Cn2c(-c3nonc3N)nc3ccccc32)cc1`, for which the growth was 83.3% in experiment [1]; 19.1% in [2]; 82.3% in experiment [3]; 81.8% in experiment [4]; 77.8% in experiment [5]; 75.6% in experiment [6]. In addition, the growth is 71.5% in experiment [7]; 89.7% in [8]; 76.8% in experiment [9]; 66.9% in experiment [10]; 49.1% in [11]; 41.6% in [12]. For the same molecule, the growth was 61.7% in experiment [13]; 77.4% in experiment [14]; 64.5% in [15]; 67.4% in experiment [16]; 74.9% in experiment [17]; 69.5% in [18]. Moreover, the growth in experiment [19] is 70.2%; in experiment [20], 72.7%.

As to `Nc1cc2nc3ccccc3oc-2cc1=O`, the growth in [1] is -97.1% (active); in experiment [2], 10.6%; in [3], -45.8% (active); in experiment [4] it was 59.8%; in [5] it was 81.1%; in experiment [6], 38.5%. Besides, the growth in [7] was -11.1% (active); in experiment [8], -20% (active); in [9], 31.7%; in experiment [10], -83.6% (active); in [11], 18.2%; in experiment [12], 38.8%. Also, the growth in experiment [13] was -86% (active); in experiment [14], 80.8%; in [15], 35.6%; in experiment [16] it was 27.8%; in experiment [17], -97.9% (active); in experiment [18] it was -75.2% (active). The growth in experiment [19] was -11.4% (active); in [20], -56.2% (active).

Regarding `C=C1NC(=O)C(C(C)CC)NC(=O)C2CSCC(NC(=O)CCC(=O)O)C(=O)NC(Cc3ccccc3)C(=O)NC(C)C(=O)NC(CC(C)CC)C(=O)NC(C(=O)NC(Cc3ccccc3)C(=O)N3CCCC3C(=O)N2)C(C)OC(=O)C(CO)NC(=O)C(C(O)COC)N(C)C(=O)C(C(C)C)NC(=O)C(CC(C)CC)NC1=O` (stereo not given), the growth in [1] was 9.63% [6 µM] (active); in experiment [2], 9.39% [6 µM] (active); in experiment [3], 55.3% [6 µM]; in experiment [4], 35.1% [6 µM]; in experiment [5], 21.6% [6 µM]; in experiment [6], 25.5% [6 µM]. The growth is 14.9% [6 µM] in experiment [7]; -6.71% [6 µM] (active) in [8]; 30.1% [6 µM] in experiment [9]; 5.52% [6 µM] (active) in experiment [10]; 15.8% [6 µM] in experiment [11]; 4.74% [6 µM] (active) in experiment [12]. Further, the growth in experiment [13] was 11.4% [6 µM]; in experiment [14], 21.3% [6 µM]; in [15], 11.2% [6 µM]; in experiment [16] it was 22.1% [6 µM]; in experiment [17] it was -44.8% [6 µM] (active); in [18] it was 39.8% [6 µM]. Besides, the growth in [19] was 15.1% [6 µM]; in experiment [20], 60.2% [6 µM].

`Clc1ccc2c(c1)-n1cccc1C(c1ccc3ccccc3c1)=NC2`: the growth in [1] is 115%; in [2] it was 49.4%; in experiment [3], 97.8%; in [4], 120%; in experiment [5] it was 96.1%; in [6], 109%. Besides, the growth in experiment [7] is 80.6%; in experiment [8] it was 103%; in [9] it was 100%; in experiment [10], 87.8%; in experiment [11] it was 77.2%; in [12] it was 74.1%. Also, the growth is 83.2% in experiment [13]; 79.1% in [14]; 95.6% in experiment [15]; 79.8% in experiment [16]; 95.8% in experiment [17]; 78.3% in [18]. Moreover, the growth in experiment [19] was 112%; in experiment [20], 100%.

In the case of `Cc1nc2c(-c3cnc(N)nc3)nc(N3CCOCC3)nc2n1C(C)C`, the growth in experiment [1] is 13.4%; in experiment [2], 12.6%; in [3], -19.2% (active); in [4] it was 23.9%; in [5] it was -29.6% (active); in [6], 9.06% (active). Moreover, the growth in [7] is -36.1% (active); in [8] it was -42.2% (active); in experiment [9], -23% (active); in experiment [10], 4.2% (active); in experiment [11], 10.7%; in experiment [12], 3.37% (active). Further, the growth in [13] is -38.8% (active); in experiment [14], 10.6%; in experiment [15], 4.62% (active); in experiment [16], 14.4%; in experiment [17], -21.2% (active); in [18], -39.9% (active). The growth in experiment [19] was -1.69% (active); in experiment [20], -10.1% (active).

In the case of `CC(C)NCCCCCNc1cc(O)cc2cccnc12`, the growth was 93.2% in [1]; 67.6% in experiment [2]; 23.8% in [3]; 26.6% in experiment [4]; 74.7% in experiment [5]; 89.2% in [6]. In addition, the growth in experiment [7] was 77.4%; in [8] it was 71.5%; in [9], 111%; in experiment [10], 88.2%; in experiment [11] it was 94.6%; in experiment [12], 54.2%. The growth in experiment [13] was 56.4%; in experiment [14], 107%; in experiment [15], 101%; in [16] it was 92.4%; in experiment [17], 88.2%; in [18] it was 94.5%. Further, the results for the growth in experiment [19] and in experiment [20] were 72.2% and 91.6%, respectively.

Take `CC(C)CC(NC(=O)OCC1c2ccccc2-c2ccccc21)C(=O)O` (stereo not given): the growth is 116% in experiment [1]; 116% in experiment [2]; 109% in experiment [3]; 103% in experiment [4]; 103% in experiment [5]; 112% in experiment [6]. Moreover, the growth in [7] is 77.2%; in experiment [8], 104%; in experiment [9] it was 102%; in experiment [10], 105%; in [11], 105%; in [12], 112%. The growth was 90.3% in [13]; 99.1% in [14]; 97.6% in experiment [15]; 104% in experiment [16]; 101% in [17]; 104% in experiment [18]. Besides, the growth in experiment [19] was 103%; in experiment [20], 105%.

Source of the values: PubChem BioAssay (NCI).
